Only some compounds are listed: those with a hit (about 18% of all), similar ones and a draw of the others.
DT40 TDP1 CPT = qHTS for Inhibitors of human tyrosyl-DNA phosphodiesterase 1 (TDP1): qHTS in cells in presence of CPT; chicken DT40 Tdp1-/-;hTDP1 cells + 20 nM CPT, ATP luminescence, 48 h; Potency, µM (doses to about 46.2 µM), for the others: at the highest dose activity change, negative = growth inhibition, most hits filed as inhibitors; 12% of 420,000 active; AID 686979, 2013; further: potency means the concentration at half of the fitted maximal effect; nearly all actives have a fitted effect of over 55% in size
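Cell growth measured by CellTiter-Glo luminescence after a minimum 48 h, 37 C compound exposure with 20 nM CPT in Tdp1-knockout DT40 cells stably expressing hTDP1, seeded 400/well; qHTS titration format.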
TDP1 cell noCPT = qHTS for Inhibitors of human tyrosyl-DNA phosphodiesterase 1 (TDP1): qHTS in cells in absence of CPT; 15% of 420,000 active; AID 686978, 2013; Potency, µM (highest dose often 46.2 µM), inactives show at the highest dose activity change, negative = growth inhibition, usual class: inhibitors; DT40 Tdp1-/- hTDP1 cells, no CPT, ATP luminescence, 48 h; further: potency means the concentration at half of the fitted maximal effect; nearly all actives have a fitted effect of over 55% in size
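No-CPT arm: Tdp1-/-;hTDP1 DT40 cells (400/well) plus compounds, incubated ≥48 hr at 37 °C. Readout CellTiter-Glo luminescence.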
Six1-Eya2 blk = qHTS Assay for Inhibitors of the Six1/Eya2 Interaction; Homeobox protein SIX1 (Homo sapiens) + Protein phosphatase EYA2 (Homo sapiens), …; AlphaScreen GST-Six1/His-Eya2 binding, biochemical; hits give low values; activity change, % (no concentration beside the values); 0.56% of 360,000 active; AID 651725, 2012; in the data active means activity change below about -65%; inconclusive means mostly about -30% to -63%
Target sequence (O00167 whole entry, looked up): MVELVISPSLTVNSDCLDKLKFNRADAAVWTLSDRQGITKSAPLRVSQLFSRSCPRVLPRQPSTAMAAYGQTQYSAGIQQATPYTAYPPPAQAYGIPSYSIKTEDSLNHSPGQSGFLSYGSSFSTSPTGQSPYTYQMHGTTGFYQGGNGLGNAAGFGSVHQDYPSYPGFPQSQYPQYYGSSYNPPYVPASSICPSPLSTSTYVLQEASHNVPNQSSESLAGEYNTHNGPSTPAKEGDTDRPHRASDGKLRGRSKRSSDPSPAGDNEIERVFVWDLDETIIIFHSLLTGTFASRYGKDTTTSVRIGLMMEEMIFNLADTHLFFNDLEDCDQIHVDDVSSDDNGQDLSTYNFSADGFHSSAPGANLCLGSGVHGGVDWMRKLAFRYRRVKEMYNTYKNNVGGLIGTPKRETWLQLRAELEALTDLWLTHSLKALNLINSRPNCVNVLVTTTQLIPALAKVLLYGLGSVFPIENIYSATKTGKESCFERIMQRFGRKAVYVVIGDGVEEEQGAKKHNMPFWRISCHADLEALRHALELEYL
Target sequence (Q15475 whole entry, looked up): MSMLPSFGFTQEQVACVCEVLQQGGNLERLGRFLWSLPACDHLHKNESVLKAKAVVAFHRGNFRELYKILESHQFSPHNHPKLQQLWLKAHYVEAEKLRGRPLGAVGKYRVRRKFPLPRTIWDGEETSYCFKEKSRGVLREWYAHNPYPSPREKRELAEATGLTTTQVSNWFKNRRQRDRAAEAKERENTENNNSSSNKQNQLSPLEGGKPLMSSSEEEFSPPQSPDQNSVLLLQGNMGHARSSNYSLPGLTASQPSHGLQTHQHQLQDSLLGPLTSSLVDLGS
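AlphaScreen luminescence read after one hour at 37 °C in darkness. Pin-transferred compounds met GST-Six1 and His-Eya2 protein (5X stock 250 nM/500 nM) plus glutathione donor and Ni-chelate acceptor beads (5X, 50 ug/mL).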
CtBP-E1A blk = qHTS Assay for Inhibitors of the CtBP/E1A Interaction. activity change, % (concentration not given with the values). 0.49% of 340,000 active. AlphaScreen GST-E1A/His-CtBP binding, 1536-well; hits give low values. CtBP / adenovirus E1A interaction (AlphaScreen). AID 651724, 2012; in the data active means activity change below about -65%; inconclusive means mostly about -30% to -63%
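GST-E1A and His-tagged CtBP (125 nM each as 5X stock) were preincubated with pin-transferred compound for 2 h at 37 °C in the dark, then glutathione donor and nickel acceptor beads were added for 1 h before AlphaScreen reading.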
TDP1 inh = qHTS Assay for Inhibitors of Tyrosyl-DNA Phosphodiesterase (TDP1); Tyrosyl-DNA phosphodiesterase 1 (Homo sapiens), Q9NUW8; recombinant TDP1, AlphaScreen DNA substrate cleavage; Potency, µM (doses to about 130 µM), for inactives: at the highest dose activity change, negative = inhibition, actives largely listed as inhibitors; 0.28% of 350,000 active; AID 485290, 2010; further: potency means the concentration at half of the fitted maximal effect; nearly all actives have a fitted effect of over 40% in size
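Signal: AlphaScreen proximity between streptavidin donor and anti-FITC acceptor beads on intact substrate. Reaction: Tdp1 1 nM, substrate 15 nM final, 5 min RT after 15 min compound preincubation.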
IL-1B inflam inh = qHTS for Inhibitors of Inflammasome Signaling: IL-1-beta AlphaLISA Primary Screen. THP-1 LPS/ATP IL-1B secretion, AlphaLISA, 16 h; hits give low values. activity change, % at 57.5 µM. 4.7% of 360,000 active; in the data active means activity change below about -50%; inconclusive means mostly about -30% to -49%
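THP-1 cells pretreated 1 hr with compounds (up to 57.5 uM final), then stimulated with LPS (250 ng/mL final) plus ATP (1.25 mM final); secreted IL-1B measured by AlphaLISA after 16 hr, decreased signal indicating inhibition.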
Numbers without * were called inactive; ! = repeats disagree; [ ] = dose if it differs, or a comment. Unless noted, the call rests on the fitted dose curve; in most records, active means well fitted curve in the direction sought with a large enough effect; inconclusive means small, poorly fitted or top-dose-only effect, or another doubt; inactive means no such curve, though single readings can be large; an effect the other way counts as inactive or inconclusive. On the % scale 0 is the no-effect control and ±100 the full control effect.

Results for COc1ccc(-c2cnc3c(NC(C)=O)cc(-c4cccc(NS(C)(=O)=O)c4)cn23)cc1OC ?
DT40 TDP1 CPT: 21µM*; TDP1 cell noCPT: 23µM*; Six1-Eya2 blk: -27; CtBP-E1A blk: -18; IL-1B inflam inh: -24

How did COc1ccc(CCN2C(=O)c3[nH]nc(-c4ccccc4O)c3C2c2ccccc2)cc1OC (stereo unspecified) do in these assays?
DT40 TDP1 CPT: 18µM*; TDP1 cell noCPT: 21µM*; Six1-Eya2 blk: -4; CtBP-E1A blk: -7; TDP1 inh: 0%; IL-1B inflam inh: inconclusive

How did CCOc1ccc(CC(C(=O)NN)C(=O)NN)cc1CN(C)C do in these assays?
DT40 TDP1 CPT: 3%; TDP1 cell noCPT: -7%; Six1-Eya2 blk: -2; CtBP-E1A blk: -9; TDP1 inh: 3%; IL-1B inflam inh: 1

What do the screens show for `CC1CCCN(C2=C(NS(=O)(=O)c3ccc(Cl)cc3)C(=O)c3ccccc3C2=O)C1` (stereo unspecified)?
DT40 TDP1 CPT: inconclusive; TDP1 cell noCPT: inconclusive; Six1-Eya2 blk: -26; CtBP-E1A blk: inconclusive; TDP1 inh: -3%; IL-1B inflam inh: -8

Results for CCCC(=O)NC(=S)Nc1ccc(NC(=O)c2cccs2)cc1 ?
DT40 TDP1 CPT: -7%; TDP1 cell noCPT: -18%; Six1-Eya2 blk: -3; CtBP-E1A blk: 8; TDP1 inh: 3%; IL-1B inflam inh: -10

How did NC(=O)C1CCN(c2nc(-c3ccccc3)nc3ccccc23)CC1 do in these assays?
DT40 TDP1 CPT: -20%; TDP1 cell noCPT: -21%; Six1-Eya2 blk: -23; CtBP-E1A blk: -8; TDP1 inh: 4%; IL-1B inflam inh: -54*

Results for COc1cccc(C2c3c(oc4ccc(F)cc4c3=O)C(=O)N2CCN2CCOCC2)c1OC (stereo unspecified) ?
DT40 TDP1 CPT: -7%; TDP1 cell noCPT: -11%; Six1-Eya2 blk: -1; CtBP-E1A blk: -1; TDP1 inh: -2%; IL-1B inflam inh: -1

Results for CCOc1ccc(CN(C)C(=O)c2cc(S(=O)(=O)N3CCCC3)ccc2C)cc1 ?
DT40 TDP1 CPT: inconclusive; TDP1 cell noCPT: inconclusive; Six1-Eya2 blk: 4; CtBP-E1A blk: 2; TDP1 inh: 0%[56.1 µM]; IL-1B inflam inh: 8

Results for O=C(C=C1NCCN1)c1ccccc1 ?
DT40 TDP1 CPT: 16%; TDP1 cell noCPT: -8%; Six1-Eya2 blk: 2; CtBP-E1A blk: 6; IL-1B inflam inh: 3

Results for COc1cccc(C2C3=C(CC(C)(C)CC3=O)Nc3cc(OC)c(OC)cc32)c1 (stereo unspecified) ?
DT40 TDP1 CPT: 15%; TDP1 cell noCPT: -2%; Six1-Eya2 blk: 12; CtBP-E1A blk: -17; TDP1 inh: 9%; IL-1B inflam inh: 0

How did CNC(=O)NC(=O)C(OC(=O)CCNS(=O)(=O)c1ccccc1)c1ccccc1 (stereo unspecified) do in these assays?
DT40 TDP1 CPT: 1%; TDP1 cell noCPT: 16%; Six1-Eya2 blk: -14; CtBP-E1A blk: -8; TDP1 inh: 1%; IL-1B inflam inh: -13

How did COC1(OC)C(/C=C/c2ccc(Cl)cc2)C(C#N)(C#N)C1(OC)OC (stereo unspecified) do in these assays?
DT40 TDP1 CPT: 8.2µM*; TDP1 cell noCPT: 8.2µM*; Six1-Eya2 blk: -3; CtBP-E1A blk: 1; TDP1 inh: 5%; IL-1B inflam inh: -102*

How did CC(Sc1nnc(C(F)(F)F)n1C)C(=O)NC(N)=O (stereo unspecified) do in these assays?
DT40 TDP1 CPT: -10%; TDP1 cell noCPT: 4%; Six1-Eya2 blk: 0; CtBP-E1A blk: 8; TDP1 inh: -1%; IL-1B inflam inh: -13

What do the screens show for `COCCNC(=O)COC(=O)c1cccnc1SC`?
DT40 TDP1 CPT: 18µM*; TDP1 cell noCPT: -108%; Six1-Eya2 blk: 0; CtBP-E1A blk: 8; TDP1 inh: 2%; IL-1B inflam inh: 20

Results for Cc1ccc(-n2nc(C)c3c(C)c(CCC(=O)O)c(C)nc32)cc1C ?
DT40 TDP1 CPT: -10%; TDP1 cell noCPT: 10%; Six1-Eya2 blk: 0; CtBP-E1A blk: 3; IL-1B inflam inh: 104

What do the screens show for `COc1ccc(C2/C=C\CN(S(=O)(=O)c3ccc(C)cc3)C(C)C(=O)N2Cc2ccc(F)cc2)cc1` (stereo unspecified)?
TDP1 inh: 6%

How did COc1ccc(/C=N/NC(=O)c2cccc([N+](=O)[O-])c2)cc1OC do in these assays?
DT40 TDP1 CPT: -10%; TDP1 cell noCPT: 9%; Six1-Eya2 blk: -13; CtBP-E1A blk: inconclusive; TDP1 inh: 3%; IL-1B inflam inh: -8

What do the screens show for `Cc1ccc2nc(N(Cc3cccnc3)C(=O)CCS(=O)(=O)c3ccccc3)sc2c1`?
DT40 TDP1 CPT: inconclusive; TDP1 cell noCPT: 16µM*; TDP1 inh: 3%

What do the screens show for `CCc1nc(NCc2ccc3c(c2)OCO3)c2oc3ccccc3c2n1`?
DT40 TDP1 CPT: 13µM*; TDP1 cell noCPT: 18µM*; Six1-Eya2 blk: -3; CtBP-E1A blk: -4; TDP1 inh: 5%; IL-1B inflam inh: 12

Results for N#Cc1cc([N+](=O)[O-])ccc1Oc1cccc(/C=N/NC(=O)c2cccc(Cl)c2)c1 ?
DT40 TDP1 CPT: inconclusive; TDP1 cell noCPT: 21µM*; Six1-Eya2 blk: -14; CtBP-E1A blk: 0; TDP1 inh: 10%; IL-1B inflam inh: inconclusive

What do the screens show for `CSCCC(c1nc2ccccc2[nH]1)n1c(-c2cc(C(F)(F)F)cc(C(F)(F)F)c2)nc2ccccc21` (stereo unspecified)?
DT40 TDP1 CPT: inconclusive; TDP1 cell noCPT: 16µM*; Six1-Eya2 blk: -13; CtBP-E1A blk: -2; IL-1B inflam inh: -21

Results for O=C(CNc1cccc(S(=O)(=O)N2CCCC2)c1)Nc1ccc(F)c(F)c1 ?
DT40 TDP1 CPT: inconclusive; TDP1 cell noCPT: inconclusive; Six1-Eya2 blk: 4; CtBP-E1A blk: -21; TDP1 inh: 0%; IL-1B inflam inh: -2

What do the screens show for `Cc1ccc(C(=O)N[C@H](C(=O)OCC(=O)Nc2cccc(S(N)(=O)=O)c2)C(C)C)cc1`?
DT40 TDP1 CPT: inconclusive; TDP1 cell noCPT: -24%; Six1-Eya2 blk: 7; CtBP-E1A blk: 6; TDP1 inh: 3%; IL-1B inflam inh: 17

How did Cc1ccc2cc(C#N)c(NCc3ccco3)nc2c1 do in these assays?
DT40 TDP1 CPT: 23µM*; TDP1 cell noCPT: inconclusive; Six1-Eya2 blk: -2; CtBP-E1A blk: 0; TDP1 inh: -3%; IL-1B inflam inh: 13

Source: PubChem BioAssay (National Center for Advancing Translational Sciences (NCATS))
